Assay [1] in a line: qHTS assay for measurement of the activity of small molecule inhibitors on Zika virus induced Caspase-3 activity in human iPSC derived neural progenitor cells (hNPCs) (AID 1224857). Further: % of control where 0% means no effect; nearly all actives have a fitted effect of over 65% in size. Summed up:
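Caspase-3/7 induction by a 6-hour ZIKV infection was quantified with a luminescent Caspase-Glo 3/7 reagent incubated 30 minutes at room temperature. Compounds were preincubated with hNPCs for 1 hour; inhibition was calculated against uninfected and infected control wells.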
On the technique in general: In qHTS, concentration-response curves come from the screen itself.

A short description of assay [2]: qHTS assay for measurement of the activity of small molecule inhibitors on Zika virus induced Caspase-3 activity in human astrocytoma cells (AID 1224859).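 Further: plate controls were ZIKV-infected untreated cells for no effect and uninfected cells for full effect.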 Summed up: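 In SNB-19 cells plated at 250 cells/well and grown 16-20 h, compounds were applied 1 h before ZIKV (2 FFU/cell). Six hours later caspase-3/7 luminescence was recorded.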
In assay [3] the target is Atrial natriuretic peptide receptor 1 (Homo sapiens) (UniProt P16066). The experiment in a line: Natriuretic polypeptide receptor (hNpr1) antagonism - Pilot screen (AID 1347049; calls by dose curve;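 further: HEK293 cells with hNpr1 and GloSensor cGMP luciferase stimulated by 0.1 nM hNppA; agonist-evoked cGMP luminescence read 20 min after hNppA addition; on the % scale 0 is the no-effect control and ±100 the full control effect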). Summed up:
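Cells expressing receptor plus cGMP biosensor are seeded and incubated overnight at 37C, then loaded with GloSensor reagent (2% final) at room temperature for 2 h. Library compounds go on for 30 min. A pre-read precedes agonist (hNppA, 0.1 nM final) and a 20-min readout.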

Assay [4] deals with Atrial natriuretic peptide receptor 2 (Homo sapiens) (UniProt P20594). The experiment in a line: Natriuretic polypeptide receptor (hNpr2) antagonism - Pilot subtype selectivity assay (AID 1347050; calls by dose curve; further: on the % scale 0 is the no-effect control and ±100 the full control effect). Summed up:
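Read-out: GloSensor luminescence (CCD imager), baseline vs post-stimulation. HEK293 cells expressing hNpr2; compounds pre-incubated 30-50 min at ambient temperature; hNppC 1 nM final, 20 min.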

A short description of assay [5]: NS1 protein of Zika virus - qHTS assay to identify small molecule inhibitors in human HEK 293 cells (AID 1347053).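 Further: plate controls were infected untreated cells for no effect and uninfected cells for full effect; nearly all actives have a fitted effect of over 55% in size.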 Summed up: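 Compound-treated (1 h pre-infection) HEK 293 cells infected with ZIKV MR766, MOI = 0.5; after 24 h at 37 C, NS1 read by TR-FRET; data normalized to uninfected and infected controls.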
Assay [6] is described as follows: qHTS Assay for Identifying Gametocytocidal Compounds (AID 743244). Further: potency means the concentration at half of the fitted maximal effect.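 On max response: on the % scale 0 is the no-effect control and ±100 the full control effect; actives lower the fluorescent signal which means gametocytes are killed.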 The settings on record: P. falciparum 3D7 stage III-V gametocytes, alamarBlue, 72 h; max response: stronger effect = lower value. Summed up:
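Late gametocytes (III–V), P. falciparum 3D7; 72 h drug, then 24 h alamarBlue; resazurin reduction read by fluorescence.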

Assay [7] is described as follows: Natriuretic polypeptide receptor (hNpr1) antagonism - Pilot counterscreen GloSensor control cell line (AID 1347045; calls by dose curve; further: potency means the concentration at half of the fitted maximal effect). Summed up: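 The SNP-driven cGMP luminescence signal (50 uM, 20 min, room temperature) was measured in GloSensor HEK293 control cells. Compounds were tested as a LOPAC titration series and preincubated for 30-50 min.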
In general terms: Counterscreens check selectivity or assay interference.

Assay [8] in a line: qHTS assay to identify small molecule inhibitors of chordoma cells - UCH-1 (AID 1259355). Further: on the % scale 0 is the no-effect control and ±100 the full control effect; nearly all actives have a fitted effect of over 55% in size. Summed up:
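A 48hr growth-inhibition format: each drug tested at 15 concentrations together with added auranofin, camptothecin, doxorubicin, rubitecan and topotecan, with cell viability quantified as CellTiter-Glo luminescence.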

Assay [9] in a line: qHTS assay to identify small molecule inhibitors of chordoma cells - UCH-2 (AID 1259356). Further: on the % scale 0 is the no-effect control and ±100 the full control effect.
Assay [10] in a line: P-glycoprotein substrates identified in KB-8-5-11 adenocarcinoma cell line, qHTS therapeutic library screen (AID 1346987). Further: on the % scale 0 is the no-effect control and ±100 the full control effect; nearly all actives have a fitted effect of over 65% in size. The method, boiled down: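 Human cervical adenocarcinoma KB-8-5-11 cells, selected in colchicine to over-express P-gp and assayed without it, were exposed for 72 h to titrated compounds. An ATP-based luminescent viability signal gave AC50.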
A short description of assay [11]: qHTS profiling for inhibitors of Plasmodium falciparum (3D7) proliferation (AID 743322).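 Further: infected erythrocytes exposed to compound for 72 h before lysis; 100% = DMSO vehicle wells and 0% = 0.29 µM artemisinin.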 The settings on record: P. falciparum 3D7 proliferation; at 28.7 µM (top of the series). The method, boiled down: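 Parasite DNA was quantified by SYBR Green I fluorescence (ex 485, em 535 nm) after overnight lysis in saponin/Triton buffer at room temperature. Cultures at 0.3% parasitemia and 2.5% hematocrit were first exposed to compound for 72 h at 37 C; signals were normalised to artemisinin (0.29 uM) and vehicle wells.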

Assay [12] can be described thus: qHTS profiling for inhibitors of Plasmodium falciparum (DD2) proliferation (AID 743323; call rule not given here). Particulars: lower = more inhibition; at 28.7 µM (top of the series). Summed up: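 Parasite proliferation measured via DNA-dye fluorescence, as uninfected erythrocytes lack DNA. Cultures at 0.3% parasitemia and 2.5% hematocrit incubated 72 h with compound; signal scaled between vehicle and 0.29 uM artemisinin wells.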

A short description of assay [13]: qHTS profiling for inhibitors of Plasmodium falciparum (HB3) proliferation (AID 743324).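 Further: 100% = DMSO vehicle wells and 0% = artemisinin-treated control wells.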 Particulars: Plasmodium falciparum HB3 blood-stage proliferation; at 28.7 µM (top of the series). The method, boiled down: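 SYBR Green fluorescence (485 ex/535 em) of lysed cultures, incubated overnight at room temperature in the dark, quantifies parasite DNA. Infected erythrocytes at 0.3% parasitemia and 2.5% hematocrit were exposed 72 h; values normalized to DMSO and 0.29 uM artemisinin controls.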

Records with an inconclusive call do not appear. Calls of active or inactive are those of the source. Unless noted, the call rests on the fitted dose curve; in most records, active means well fitted curve in the direction sought with a large enough effect; inconclusive means small, poorly fitted or top-dose-only effect, or another doubt; inactive means no such curve, though single readings can be large; an effect the other way counts as inactive or inconclusive.

Chain of Atrial natriuretic peptide receptor 1 (Homo sapiens) (P16066 whole entry, looked up): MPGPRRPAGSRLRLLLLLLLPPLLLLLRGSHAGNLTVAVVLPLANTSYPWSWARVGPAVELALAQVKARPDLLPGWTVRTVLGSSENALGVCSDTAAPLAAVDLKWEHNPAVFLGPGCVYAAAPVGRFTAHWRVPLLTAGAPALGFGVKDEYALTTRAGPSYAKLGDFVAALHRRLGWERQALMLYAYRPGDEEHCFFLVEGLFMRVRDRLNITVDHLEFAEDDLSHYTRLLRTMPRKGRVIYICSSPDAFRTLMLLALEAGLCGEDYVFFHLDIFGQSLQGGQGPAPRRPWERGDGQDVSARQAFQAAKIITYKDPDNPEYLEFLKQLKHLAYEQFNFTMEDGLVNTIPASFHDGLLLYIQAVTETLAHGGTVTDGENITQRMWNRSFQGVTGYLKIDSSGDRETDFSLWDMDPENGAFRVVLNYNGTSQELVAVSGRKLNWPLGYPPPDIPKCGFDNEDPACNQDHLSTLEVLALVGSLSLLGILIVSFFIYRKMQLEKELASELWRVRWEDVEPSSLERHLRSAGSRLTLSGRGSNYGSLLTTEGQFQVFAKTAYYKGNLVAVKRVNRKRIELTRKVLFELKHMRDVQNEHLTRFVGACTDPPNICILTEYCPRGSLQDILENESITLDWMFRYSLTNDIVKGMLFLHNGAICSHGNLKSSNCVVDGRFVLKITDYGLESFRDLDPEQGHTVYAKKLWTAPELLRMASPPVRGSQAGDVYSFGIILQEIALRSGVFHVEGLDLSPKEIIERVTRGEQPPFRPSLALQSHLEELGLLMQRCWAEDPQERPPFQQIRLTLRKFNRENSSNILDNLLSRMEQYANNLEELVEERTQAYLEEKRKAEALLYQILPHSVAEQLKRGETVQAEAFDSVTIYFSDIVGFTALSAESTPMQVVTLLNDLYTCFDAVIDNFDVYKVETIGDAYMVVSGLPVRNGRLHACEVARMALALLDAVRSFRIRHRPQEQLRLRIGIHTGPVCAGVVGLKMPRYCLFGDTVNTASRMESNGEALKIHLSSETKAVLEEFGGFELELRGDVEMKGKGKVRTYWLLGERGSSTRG
Chain of Atrial natriuretic peptide receptor 2 (Homo sapiens) (P20594 whole entry, looked up): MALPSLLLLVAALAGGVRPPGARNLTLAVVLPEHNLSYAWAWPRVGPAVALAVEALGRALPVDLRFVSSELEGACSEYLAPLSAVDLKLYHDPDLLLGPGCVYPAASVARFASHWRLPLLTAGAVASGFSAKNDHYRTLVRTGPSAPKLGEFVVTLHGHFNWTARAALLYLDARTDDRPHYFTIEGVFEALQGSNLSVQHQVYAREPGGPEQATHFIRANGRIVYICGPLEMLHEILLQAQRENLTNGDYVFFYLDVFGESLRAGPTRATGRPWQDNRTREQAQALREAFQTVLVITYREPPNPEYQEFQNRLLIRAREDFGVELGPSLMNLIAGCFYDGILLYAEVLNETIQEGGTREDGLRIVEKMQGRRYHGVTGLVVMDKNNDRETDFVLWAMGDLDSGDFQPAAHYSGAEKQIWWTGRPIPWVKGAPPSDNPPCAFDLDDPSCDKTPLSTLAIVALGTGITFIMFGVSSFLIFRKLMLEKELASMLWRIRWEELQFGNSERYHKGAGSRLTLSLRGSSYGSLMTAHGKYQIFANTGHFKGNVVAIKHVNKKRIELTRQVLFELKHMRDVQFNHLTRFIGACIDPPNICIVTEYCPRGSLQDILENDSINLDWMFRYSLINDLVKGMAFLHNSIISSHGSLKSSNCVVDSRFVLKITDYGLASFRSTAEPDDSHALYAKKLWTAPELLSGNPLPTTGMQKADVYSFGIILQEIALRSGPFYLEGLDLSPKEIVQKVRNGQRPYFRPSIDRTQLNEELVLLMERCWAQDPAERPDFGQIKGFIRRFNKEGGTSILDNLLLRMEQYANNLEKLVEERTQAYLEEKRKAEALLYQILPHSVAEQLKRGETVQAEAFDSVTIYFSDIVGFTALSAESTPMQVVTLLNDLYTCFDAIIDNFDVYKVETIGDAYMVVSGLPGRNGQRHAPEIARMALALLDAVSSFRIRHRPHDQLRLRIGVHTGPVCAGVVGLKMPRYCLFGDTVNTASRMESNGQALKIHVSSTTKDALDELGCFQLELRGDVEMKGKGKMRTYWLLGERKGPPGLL

Regarding `Cc1o[nH]c(=O)c1CC(N)C(=O)O` (centres undefined), the Potency entry in assay [1], in assay [3] and in assay [4] was “inactive” in each case. Also, the result in assay [2] and in assay [5] was inactive.
Consider `Nc1cc2c(ncn2CCOCP(=O)(O)O)c(=O)[nH]1`, for which the Potency entry in [1] is “inactive”. For the same compound, the compound was classed as inactive in assay [5].
Turning to `Ic1ccccc1CNC1C2CCN(CC2)C1C(c1ccccc1)c1ccccc1` (centres undefined), the Potency in assay [6] was 1780 nM (active); in assay [7] it was 13100 nM (active). In [1], the Potency result is “inactive”. Further, the call in [2] was inactive.
As for `C[C@H]1C2Cc3ccc(O)cc3[C@@]1(C)CCN2CC1CC1`, in assay [1], the Potency result was “inactive”. The compound was classed as inactive in assay [5].
For the compound `CC1(C(=O)O)C2CCC(O2)C1(C)C(=O)O` (centres undefined), the max response in [6] is -9.57% (inactive). Besides, the Potency entry in [1], in [3] and in assay [4] was “inactive” throughout. For the same compound, in assay [2], the call was inactive.
Turning to `COC(=O)N1CCN(C(=O)Cc2ccc(Cl)c(Cl)c2)C(CN2CCCC2)C1` (centres undefined), the max response in assay [6] was 14.6% (inactive). In addition, the Potency entry in assay [1], in [3] and in assay [4] was “inactive” each time. Further, the outcome in assay [2] and in [5] was inactive.
For the compound `C[C@H](N)Cc1cccc(C(F)(F)F)c1`, in assay [6], the max response was 11.9% (inactive). The Potency result in [1] and in assay [3] was “inactive” in each case. In addition, the compound was classed as inactive in assay [2] and in [5].
With `CNc1ccc2oc(C[C@H]3O[C@@]4(CC[C@H]3C)O[C@H]([C@H](C)C(=O)c3ccc[nH]3)[C@H](C)C[C@H]4C)nc2c1C(=O)O`, in assay [6], the Potency is 2350 nM (active). In addition, the Potency result in [1], in assay [3] and in assay [4] was “inactive” each time. Also, in [2], the result was inactive.
With `CCCn1c(=O)c2[nH]c(C3CCCC3)nc2n(CCCOC(=O)c2ccc(S(=O)(=O)F)cc2)c1=O`, the max response in [6] is 11.9% (inactive). For the same compound, the Potency entry in assay [1], in assay [7] and in assay [4] was “inactive” each time. For the same compound, the result in assay [2] and in assay [5] was inactive.
On to `CCCN1CCc2cc(O)cc3c2[C@H]1Cc1ccc(O)c(O)c1-3`, for which the Potency result in assay [1], in assay [3] and in assay [4] was “inactive” each time. The result in [2] and in assay [5] was inactive.
With `CC(C)[C@@]1(NC(=O)[C@@H]2C[C@@H]3c4cccc5[nH]cc(c45)C[C@H]3N(C)C2)O[C@@]2(O)[C@@H]3CCCN3C(=O)[C@H](Cc3ccccc3)N2C1=O`, the Potency in [6] is 5010 nM (active). The compound was called inactive in assay [2]. Moreover, the Potency result in assay [8], in assay [9], in assay [10], in [7], in assay [3] and in [4] was “inactive” in each case.
As for `NC(Cc1ccc(N(CCCl)CCCl)cc1)C(=O)O` (centres undefined), in assay [6], the max response was 8.23% (inactive). In addition, the remaining parasite growth % (stronger effect = lower value) in [11] is 34.1%. For the same compound, the activity, percent of control in assay [12] worked out at 18.8%. Besides, in assay [13], the remaining proliferation (% of control), lower = more inhibition was 9.39%. In addition, in [2], the call was inactive. Moreover, the Potency entry in [7], in assay [3] and in assay [4] was “inactive” in each case.
With `CCCCCCC(C)(C)c1ccc([C@@H]2C[C@H](O)CC[C@H]2CCCO)c(O)c1`, in [2], the compound was called inactive. Besides, the Potency result in [3] and in assay [4] was “inactive” throughout.
Consider `COc1ccc2c(c1)[C@@]13CCCC[C@H]1[C@@H](C2)NCC3`, for which the call in assay [2] was inactive. For the same compound, the Potency result in assay [7], in [3] and in assay [4] was “inactive” throughout.
For `CN(N=O)c1ccc(O)c(O)c1`, the Potency in assay [6] was 1000 nM (active). For the same compound, the outcome in assay [2] and in assay [5] was inactive. Moreover, the Potency entry in assay [3] and in assay [4] was “inactive” in each case.
For the compound `CC(C)(O)C1C2OC(=O)C1C1(O)CC3OC34C(=O)OC2C14C` (centres undefined), the Potency entry in assay [8] is “inactive”.

Source of the values: PubChem BioAssay (NCATS).
